Results from PubChem BioAssay AID2620 (National Center for Advancing Translational Sciences (NCATS), 2010).
Results filed as inconclusive are left out. The source made the active and inactive calls. The call rests on the fitted dose curve; in most records, active means well fitted curve in the direction sought with a large enough effect; inconclusive means small, poorly fitted or top-dose-only effect, or another doubt; inactive means no such curve, though single readings can be large or run the other way.

Each compound was assayed against Pyruvate kinase PKM (Homo sapiens) (UniProt P14618) (assay: Secondary LDH Assay for Activators of Human Pyruvate Kinase M1 Isoform: for Probe SAR). Settings: purified hPK-M1, LDH-coupled NADH fluorescence kinetic; series mostly up to 58.2 µM; activity change, negative = inhibition: at the top concentration.
Sequence of Pyruvate kinase PKM (Homo sapiens) (P14618 whole entry, looked up, canonical isoform): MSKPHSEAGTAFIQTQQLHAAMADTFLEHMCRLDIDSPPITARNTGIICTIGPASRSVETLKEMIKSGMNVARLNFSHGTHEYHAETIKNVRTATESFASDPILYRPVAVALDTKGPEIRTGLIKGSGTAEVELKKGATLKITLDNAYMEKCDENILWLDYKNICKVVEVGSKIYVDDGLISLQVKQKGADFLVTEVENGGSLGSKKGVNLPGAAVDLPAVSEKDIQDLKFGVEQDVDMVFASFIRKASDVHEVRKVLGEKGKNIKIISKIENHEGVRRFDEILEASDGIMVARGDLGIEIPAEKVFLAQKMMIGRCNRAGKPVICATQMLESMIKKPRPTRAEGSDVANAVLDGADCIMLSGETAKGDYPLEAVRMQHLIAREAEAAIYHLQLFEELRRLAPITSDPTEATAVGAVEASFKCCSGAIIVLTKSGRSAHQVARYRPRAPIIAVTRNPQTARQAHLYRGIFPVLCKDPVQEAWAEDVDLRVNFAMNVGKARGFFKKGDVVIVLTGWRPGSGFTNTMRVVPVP
Description: NIH Chemical Genomics Center [NCGC]
Matthew G. Vander Heiden, M.D., Ph.D. [Harvard Medical School, 77 Avenue Louis Pasteur, Boston, MA 02115]
Human pyruvate kinase […] (hPK-M1)enzyme was supplied as a highly purified (>95% pure) preparation from Harvard Medical School and a secondary assay was used to evaluate compounds. This assay couples the formation of pyruvate from […] using lactate dehydrogenase (LDH) and NADH. The depletion of NADH is followed in a fluorescent-based kinetic assay that follows the formation of pyruvate to lactate, as catalyzed LDH. Pyruvate kinase substrates, PEP and ADP, were present in the assay at 0.1 mM and 4 mM respectively. In this kinetic assay initial rates were determined by following the fluorescence of NADH depletion.
NCGC Assay Protocol Summary:
Three uL of substrate mix (final concentration, 50 mM Tris-Cl pH 8.0, 200 mM KCl, 15 mM MgCl2, 0.1 mM PEP, 4.0 mM ADP, and 0.2 mM NADH) was dispensed into black-solid 1536 well plates. 23 nL of compounds were delivered by a pin tool and 1 uL of enzyme mix (final concentrations, 10 nM hPK-M1 and 1 uM of LDH) was added. Plates were immediately placed in ViewLux (Perkin Elmer) and NADH fluorescence was determined at 30 second exposure intervals for between 3 and 6 minutes. Data were normalized to the uninhibited controls.
Further: % of control where 0% means no effect.

Activity change, negative = inhibition, inactive:
O=S1(=O)N=C(Oc2ccccc2)c2ccccc21 3.28% [at 82.8 µM]
Cc1cccc(OC2=NS(=O)(=O)c3ccccc32)c1 2.57%
O=C1c2ccccc2C(=O)N1c1ccccc1O 2.14%
Cc1ccc(NS(=O)(=O)c2cc3c(cc2N2CCCCC2)NC(=O)CC3)cc1C 0.398%
O=C1CCc2cc(S(=O)(=O)Nc3cccc(Cl)c3)ccc2N1 -3.53%
O=C1NS(=O)(=O)c2ccccc21 -0.749%
Cc1ccc2nc(-c3ccc(C)o3)c(NC3CCCC3)n2c1 -5.73%
O=C1CCc2cc([S+](=O)([O-])Nc3ccc(N[S+](=O)([O-])c4ccc5c(c4)CCC(=O)N5)cc3)ccc2N1 -2.5%
Cc1ccc(NS(=O)(=O)c2cccc(Cl)c2)cc1C 4.63%
Cc1ccc(NS(=O)(=O)c2ccc3c(c2)C(Cl)(Cl)C(=O)N3)cc1C 16.8%
O=C1CCc2cc(S(=O)(=O)Nc3ccc(Cl)c(Cl)c3)ccc2N1 18.2%
O=C1c2ccccc2C(=O)N1Cc1ccccn1 4.1%
Cc1ccc(-c2nc3cnccn3c2Nc2ccc(C(C)C)cc2)o1 12.3%
CC(=O)N1CCCc2cc(S(=O)(=O)Nc3ccc(C)c(C)c3)ccc21 3.31%
O=C1CCc2cc(S(=O)(=O)Nc3cccc(Oc4ccccc4)c3)ccc2N1 -2.58%
O=C1c2ccccc2C(=O)N1c1ccc2ncccc2c1 -2.45%
Cc1ccc(Nc2c(-c3ccc(C)s3)nc3cccc(C)n23)cc1 -21.1%
O=C1CCc2cc(S(=O)(=O)Nc3ccc(F)c(Cl)c3)ccc2N1 2.16%
Nc1cccc(S(=O)(=O)N2CCCN(S(=O)(=O)c3ccc4c(c3)OCCO4)CC2)c1 2.23%
Cc1ccc(NS(=O)(=O)c2cc3c(cc2-c2cn[nH]c2)NC(=O)CO3)cc1C 16.9%
Cc1ccc(Nc2c(-c3ccc(C)o3)nc3cccc(C)n23)cc1 -25.5%
Cc1ccc(Cl)cc1NS(=O)(=O)c1cc2c(cc1F)NC(=O)CC2 9.43%
O=C1CCc2cc(S(=O)(=O)Nc3cccc4ccccc34)ccc2N1 8.49%
CNc1cc2c(cc1S(=O)(=O)Nc1ccc(C)c(C)c1)CCC(=O)N2 4.43%
CC(=O)Nc1cccc(S(=O)(=O)Nc2ccc(C)c(C)c2)c1 2.8%
O=C1c2ccccc2C(=O)N1c1cncc2ccccc12 -6.7%
Cc1ccn2c(NC3CCCCC3)c(-c3ccc(C)o3)nc2c1 -4.41%
Fc1ccccc1-c1ccc(-c2nc3ccc(Cl)cn3c2Nc2ccc(Cl)cc2)o1 13.2%
O=C1c2ccccc2C(=O)N1c1ncccc1O 6.3%
O=C1c2ccccc2C(=O)N1c1cccc2cccnc12 -3.81%
Cc1ccc(Nc2c(-c3ccsc3)nc3cccc(C)n23)cc1 -5.94%
Cc1ccc(NS(=O)(=O)c2cc3c(cc2C)NC(=O)CO3)cc1C 16.5%
O=C1CCc2cc(S(=O)(=O)Nc3ccc4c(c3)OCCO4)ccc2N1 4.89%
COc1ccc(OC2=NS(=O)(=O)c3ccccc32)cc1 8.93%
CNc1cccc(S(=O)(=O)N2CCN(S(=O)(=O)c3ccc4c(c3)OCCO4)CC2)c1 -4.54%
Cn1c2cc(S(C)=O)sc2c2cnn(Cc3cccc(O)c3)c(=O)c21 (stereo not given) 10.1%
O=C1c2ccccc2C(=O)N1c1ccc(Cl)cc1 -5.95%
Cc1ccc(NS(=O)(=O)c2ccc3c(c2)CCC(=O)N3)cc1Cl 8.26%
Cc1ccc2nc(-c3ccc(C)o3)c(Nc3ccc(F)cc3)n2c1 -22%

outcome, inactive:
Cc1cc2c(s1)c1cnn(Cc3ccccc3F)c(=O)c1n2C
